Assay outcomes deposited in PubChem by National Center for Advancing Translational Sciences (NCATS).
HADH2 inhib: blocks human hydroxyacyl-CoA dehydrogenase type II; recombinant HADH2, NADH fluorescence, beta-hydroxybutyryl-CoA; Potency, µM (series often up to 57.1 µM), for inactives: top-dose activity change, negative = inhibition, most hits filed as inhibitors; 73,000 compounds, 3.4% hits; note: potency is the fitted concentration of half-maximal effect; % is set by controls: 0 for no effect and ±100 for the full control effect; nearly all actives have a fitted effect of over 60% in size
Target sequence (Q99714 whole entry, looked up, one chain of several): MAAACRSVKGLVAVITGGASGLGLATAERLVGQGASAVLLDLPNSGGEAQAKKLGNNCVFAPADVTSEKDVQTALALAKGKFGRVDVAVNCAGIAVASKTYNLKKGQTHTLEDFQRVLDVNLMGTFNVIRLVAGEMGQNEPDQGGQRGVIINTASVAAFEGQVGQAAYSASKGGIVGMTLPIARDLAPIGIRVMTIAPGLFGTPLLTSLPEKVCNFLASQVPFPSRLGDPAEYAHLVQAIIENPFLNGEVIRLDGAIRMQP
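Activity measured as NADH fluorescence gain (360/450 nm), taken as the change between first and last reads of a 4-min kinetic run. Conditions: pH 9.0 Tris buffer, 20 nM E. coli-expressed His-tagged enzyme, 1 mM NAD+, 90 uM beta-hydroxybutyryl-CoA; 15-min compound preincubation.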
HSD17B inh: inhibitors of human HSD17B10 dehydrogenase; Q99714; recombinant HSD17B10, NADH fluorescence kinetic; Potency, µM (doses to about 57.1 µM), for the others: at the top dose activity change, negative = inhibition, most hits filed as inhibitors; 75,000 compounds, 7.6% hits; AID 893;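 note: the protocol describes HADH2 (HSD17B10) and not the HSD17B4 of the title; potency is the fitted concentration of half-maximal effect; % is set by controls: 0 for no effect and ±100 for the full control effect; nearly all actives have a fitted effect of over 70% in size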
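His-tagged E. coli-expressed HADH2 at 20 nM in 100 mM Tris-HCl pH 9.0 with 0.01 % Tween-20, preincubated 15 min with compound at room temperature. Reaction with 1 mM NAD+ and 90 uM beta-hydroxybutyryl coenzyme A; NADH fluorescence (360/450 nm) read kinetically over 4 min, last minus first point.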
AID923: qHTS Assay for Allosteric/Competitive Inhibitors of Caspase-1: Spectroscopic Profiling in AFC Spectral Region; Potency, µM (top dose mostly 57.5 µM), inactives show at the highest dose fluorescence increase, hits mostly activators; compound fluorescence, AFC spectral region (405/520 nm); 75,000 compounds, 1.1% hits; note: potency is the fitted concentration of half-maximal effect; 0% is about no effect
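Compound autofluorescence profiled at 405 nm ex/520 nm em during kinetic caspase 1 run (50 nM enzyme, 5 uM Ac-WEHD-AFC, HEPES pH 7.5, 10 mM DTT). Titration up to 57 uM; baseline from regression intercept, normalized to AFC standard curve.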
CRE-bla Fsk: alters forskolin-stimulated CRE reporter signaling in CHO cells | CHO CRE-bla reporter (cAMP response element driving beta-lactamase), forskolin EC10, beta-lactamase ratio | Potency, µM (doses to about 38.2 µM), inactives show at the top dose activity change, negative = inhibition, hits mostly activators | 71,000 compounds, 2.5% hits; active = well fitted activation curve with a large enough effect in the signal ratio, with a control signal flat, not every such curve was filed as active; inconclusive = small, poorly fitted or top-dose-only effect, or effect the other way, or a change in a side signal; the % refers to the signal ratio; note: potency is the fitted concentration of half-maximal effect; % of control where 0% means no effect
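Titrated compounds plus EC10 NKH 477 on CHO CRE-bla cells, 3 h, 37 °C. CCF4, 2 h RT. Ratio 460/530 nm → AC50.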
4MU fluor: compounds fluorescent in 4-MU spectral region; compound autofluorescence, 340/450 nm, 4-MU equivalents; hits give high values; max dye-equivalent concentration, M; 59,000 compounds, 11% hits; in the data active = max dye-equivalent concentration above about 10 nM; inconclusive = mostly about 1.1 nM to 9.6 nM
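Compounds in 100 mM Tris, pH 8.0, incubated 15 min at room temperature, then fluorescence read at 340 nm excitation/450 nm emission. Signal converted to 4-MU dye-equivalent concentration using an on-plate six-point 4-MU standard curve.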
A350 autofl: A350 region autofluorescence | Compound autofluorescence, 340/450 nm, Alexa 350 dye-equivalents; hits give high values | max dye-equivalent concentration, M | 59,000 compounds, 11% hits; in the data active = max dye-equivalent concentration above about 10 nM; inconclusive = mostly about 1.1 nM to 9.6 nM
Active calls of the source: *; ! = not active in a repeat; [ ] = remark or other dose. Rows were chosen to be rich in hits. Some 14% of all compounds tested hit in one or more screens of this group. Unless noted, calls come from the whole dose curve; as a rule, active = well fitted curve in the direction sought with a large enough effect; inconclusive = small, poorly fitted or top-dose-only effect, or another doubt; inactive = no such curve, though single readings can be large; an effect the other way counts as inactive or inconclusive.

Results for Cc1nn(-c2ccccc2)c2sc(C(=O)N3CCOCC3)cc12 ?
HADH2 inhib: 4%; HSD17B inh: -1%; AID923: 0%; CRE-bla Fsk: 4µM*; 4MU fluor: inactive; A350 autofl: inactive

Results for CN(C)CCCNC(=O)c1ccc(Cc2nc3ccccc3[nH]2)cc1 ?
HADH2 inhib: -3%; HSD17B inh: 7%; AID923: 4%

What do the screens show for `Cc1nc2ccccc2c(=O)n1NCc1cc(Br)cs1`?
HADH2 inhib: -3%; HSD17B inh: inconclusive; AID923: -2%; CRE-bla Fsk: -24%; 4MU fluor: 1.1e-08M*; A350 autofl: 1.2e-08M*

What do the screens show for `COc1cc(OC)c2c(=O)c(OC)c(-c3ccc(OC)c(OC)c3)oc2c1`?
HSD17B inh: -22%; AID923: -1%

Results for CCN(CC)CCNC(=O)c1cc2c(=O)n(C)c3ccccc3c2n1C ?
HADH2 inhib: inconclusive; HSD17B inh: 25µM*; AID923: 3%; CRE-bla Fsk: inconclusive

What do the screens show for `COc1nc(N2CCCC2)nc(-n2cc(-c3ccccc3)nn2)n1`?
HADH2 inhib: 9%; HSD17B inh: -1%; AID923: 2%; CRE-bla Fsk: 11%; 4MU fluor: inactive; A350 autofl: inactive

What do the screens show for `COC(=O)CSc1ncnc2c1sc1nc(-c3ccco3)c3c(c12)CC(C)(C)OC3`?
4MU fluor: 2.1e-08M*; A350 autofl: 2.1e-08M*

How did COc1ccc(-c2ccc(-c3nnn(CC(=O)N4CCOCC4)n3)cc2)cc1 do in these assays?
HADH2 inhib: inconclusive; HSD17B inh: 20µM*; AID923: -1%; CRE-bla Fsk: 6%; 4MU fluor: inactive; A350 autofl: inactive

What do the screens show for `CC(=O)Nc1cnc(NC(=O)c2cccc(F)c2)cc1C`?
HADH2 inhib: -5%; HSD17B inh: 9%; AID923: 2%; CRE-bla Fsk: 0%; 4MU fluor: inactive; A350 autofl: inactive

How did COCC(=O)N1CCC2(CC1)CN(c1ccncc1)C2 do in these assays?
HADH2 inhib: 6%; HSD17B inh: 4%; AID923: 2%; CRE-bla Fsk: 2%; 4MU fluor: inactive; A350 autofl: inactive

What do the screens show for `Clc1cccc(Cl)c1C(Nc1nncs1)Nc1nncs1`?
HADH2 inhib: 8%[11.4 µM]; HSD17B inh: 2%[11.4 µM]; AID923: -3%[11.5 µM]; CRE-bla Fsk: inconclusive; 4MU fluor: inactive; A350 autofl: inactive

How did COCCn1nnnc1C(c1cc2cc(C)ccc2[nH]c1=O)N1CCN(C2CCCCC2)CC1 (configuration not stated) do in these assays?
HADH2 inhib: -2%; HSD17B inh: inconclusive; AID923: 3%; CRE-bla Fsk: -13%; 4MU fluor: 8.2e-08M*; A350 autofl: 1.1e-07M*

How did COc1cc2c(cc1OC)-c1cc(NC3CCCCCC3)nc(=O)n1CC2 do in these assays?
HADH2 inhib: inconclusive; HSD17B inh: 25µM*; AID923: 2%; CRE-bla Fsk: 1µM*; 4MU fluor: 4.1e-08M*; A350 autofl: 5e-08M*

Results for CN1CCN(c2ncnc3ccc(-c4cccnc4)cc23)CC1 ?
HADH2 inhib: 10%; HSD17B inh: 12%; AID923: 1%; CRE-bla Fsk: 9%; 4MU fluor: inactive; A350 autofl: inactive

Results for CC(C)=NOCc1ccc(-c2cc(-c3ccccc3)no2)cc1 ?
HADH2 inhib: 0%[11.4 µM]; HSD17B inh: -1%[11.4 µM]; AID923: -3%[11.5 µM]

How did CCOC(=O)N1CCN(C(=O)Cc2ccc(-n3c(=O)[nH]c4ccccc4c3=O)cc2)CC1 do in these assays?
HADH2 inhib: 0%; HSD17B inh: 25µM*; AID923: 2%; CRE-bla Fsk: -3%; 4MU fluor: inconclusive; A350 autofl: inconclusive

How did C#C[C@H](N)CCC(=O)O do in these assays?
HADH2 inhib: 6%; HSD17B inh: -4%; AID923: 0%; CRE-bla Fsk: -1%; 4MU fluor: inactive; A350 autofl: inactive

How did O=c1[nH]c(CN2CCN(CCO)CC2)nc2ccccc12 do in these assays?
HADH2 inhib: -14%; HSD17B inh: 8%; AID923: -3%; CRE-bla Fsk: -10%; 4MU fluor: inconclusive; A350 autofl: inconclusive

What do the screens show for `Cc1ccc2[nH]c3c(N4CCOCC4)ncnc3c2c1`?
4MU fluor: 2.4e-07M*; A350 autofl: 2.7e-07M*

How did O=C(O)[C@H](/C=C\c1ccccc1)c1ccccc1 do in these assays?
HADH2 inhib: -5%[11.4 µM]; HSD17B inh: -3%[11.4 µM]; AID923: -4%[11.5 µM]; CRE-bla Fsk: 0%[7.6 µM]; 4MU fluor: inactive; A350 autofl: inactive

How did COc1ccccc1-c1c(C)c(C)nc(N)c1C#N do in these assays?
HADH2 inhib: -15%; HSD17B inh: 10%; AID923: -1%; CRE-bla Fsk: 13%; 4MU fluor: 2.5e-08M*; A350 autofl: 3.2e-08M*

Results for COc1ccc(CCCC(=O)O)c(C)c1 ?
HADH2 inhib: -6%; HSD17B inh: -12%; AID923: 5%[11.5 µM]; CRE-bla Fsk: -11%; 4MU fluor: inactive; A350 autofl: inactive

Results for COc1ccc(C(c2sc3ncnn3c2O)N2CC(C)OC(C)C2)cc1OC (configuration not stated) ?
HADH2 inhib: -8%; HSD17B inh: -1%; AID923: -2%; CRE-bla Fsk: 13µM*

How did COc1ccc(NC(=O)c2cc(-c3ccc(OC)c(OC)c3)on2)cc1OC do in these assays?
HADH2 inhib: -20%; HSD17B inh: inconclusive; AID923: 4%; CRE-bla Fsk: inconclusive; 4MU fluor: 1.8e-08M*; A350 autofl: 1.6e-08M*

What do the screens show for `COc1ccc(-c2nc(C#N)c(NC(C)c3ccccc3)o2)cc1OC` (configuration not stated)?
HADH2 inhib: inconclusive; HSD17B inh: 25µM*; AID923: 0%; CRE-bla Fsk: inconclusive; 4MU fluor: inconclusive; A350 autofl: inconclusive

Results for CCCCCCN(C(=O)CCCCCN1C(=O)NC(c2cccc([N+](=O)[O-])c2)C(C(=O)OCc2ccccc2)=C1C)C(C(=O)NCCCC)c1ccc(OCC(=O)OC)c(C(=O)OC)c1 (configuration not stated) ?
HADH2 inhib: -9%; HSD17B inh: -6%; AID923: 0%; CRE-bla Fsk: 0%

How did COc1ccccc1N1CCN(CCCCN2C(=O)c3ccccc3C2=O)CC1 do in these assays?
HADH2 inhib: 32µM*!; HSD17B inh: -5%; AID923: -1%; CRE-bla Fsk: -20%; 4MU fluor: 7.7e-06M*; A350 autofl: 7.9e-06M*
